Assay outcomes deposited in PubChem BioAssay by several laboratories.
hcDAF12 agonist: H. contortus DAF-12 nuclear receptor activators, primary screen, cell-based, luminescence, HEK293, lit1-tk-luc reporter; activation, % at 6.8 µM; 370,000 compounds, 1.4% hits; HEK293 hcDAF-12 lit1-tk-luc reporter; 0% DMSO, 100% Δ7-dafachronic acid; AID 652067, 2013;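 active means activation above the mean of all tested compounds plus 3 SD, cut at about 5.5% in these data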;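 further: 100% = response to 3 µM Δ7-dafachronic acid high control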
APP 5'UTR act: activators of APP 5'UTR luciferase reporter, primary screen, SH-SY5Y cells; SH-SY5Y APP 5'UTR luciferase reporter, luminescence; zero percent = DMSO vehicle wells; activation, % at 2 µM; 190,000 compounds, 1% hits; AID 1276, 2008;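 active means activation above a set limit, based on mean plus 3 SD of controls, cut at about 140% in these data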
NF-kB neuron act: activators of NF-kB expression in neurons, primary screen, cell-based, HTS; human neuronal cells, NF-kB reporter expression; active compounds read high; fold change at 12.5 µM; 190,000 compounds, 1.6% hits; in the data active means fold change above about 3.3
hgDAF12 agonist: H. glycines DAF-12 receptor agonists, primary screen, cell-based, luminescence, HEK293, GAL4 fusion, UAS-luciferase; AID 687014, 2013; Nuclear hormone receptor DAF-12 (Heterodera glycines), GAL4 fusion; HEK293 GAL4-hgDAF12 UAS-luciferase reporter, agonist luminescence; normalized to butyrate control; activation, % at 6.8 µM; 370,000 compounds, 1.8% hits;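 active means activation above a cutoff set at the mean of all screened compounds plus 3 SD, cut at about 10% in these data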;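 further: 0% = DMSO wells and 100% = sodium butyrate wells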
ssDAF12 agonist: S. stercoralis DAF-12 nuclear receptor activators, primary screen, cell-based, luminescence, HEK293, GRIP1 co-expression, lit1-tk-luc; Nuclear hormone receptor DAF-12 (Strongyloides stercoralis); HEK293 ssDAF-12/GRIP1 lit1-tk-luc reporter; % of 3 µM dafachronic acid response; activation, % at 6.8 µM; 370,000 compounds, 1% hits;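 active means activation above the mean over all tested compounds plus 3 SD, cut at about 0.9% in these data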;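 further: 0% = DMSO-only wells and 100% = 3 µM delta7-dafachronic acid wells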
hgDAF12 conf: H. glycines DAF-12 receptor agonists, confirmation, cell-based, luminescence, HEK293, GAL4-LBD fusion. shares compounds with hgDAF12 agonist. HEK293 GAL4-hgDAF12 luciferase reporter, agonist mode; percent of butyrate response. activation, % at 6.8 µM. 3,300 compounds, 80% hits. AID 743050, 2013;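 active means mean activation over triplicate wells above the hit cutoff derived from the earlier primary screen, cut at about 11% in these data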;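 further: 0% = DMSO low control and 100% = 2 mM sodium butyrate high control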
LXRb DAF12 ctr: LXR agonists, Gal4 luciferase reporter, confirmation, counter-screen for hgDAF-12 agonist project, cell-based, luminescence, HEK293, H. glycines campaign. activation, % at 6.8 µM. 3,300 tested, under 10 active. AID 743051, 2013. shares compounds with hgDAF12 agonist. 24 h;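 active means mean activation of the triplicate above a set limit carried over from the primary screen, none filed active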
Target sequence (P55055 whole entry, looked up, the tested form may be a part): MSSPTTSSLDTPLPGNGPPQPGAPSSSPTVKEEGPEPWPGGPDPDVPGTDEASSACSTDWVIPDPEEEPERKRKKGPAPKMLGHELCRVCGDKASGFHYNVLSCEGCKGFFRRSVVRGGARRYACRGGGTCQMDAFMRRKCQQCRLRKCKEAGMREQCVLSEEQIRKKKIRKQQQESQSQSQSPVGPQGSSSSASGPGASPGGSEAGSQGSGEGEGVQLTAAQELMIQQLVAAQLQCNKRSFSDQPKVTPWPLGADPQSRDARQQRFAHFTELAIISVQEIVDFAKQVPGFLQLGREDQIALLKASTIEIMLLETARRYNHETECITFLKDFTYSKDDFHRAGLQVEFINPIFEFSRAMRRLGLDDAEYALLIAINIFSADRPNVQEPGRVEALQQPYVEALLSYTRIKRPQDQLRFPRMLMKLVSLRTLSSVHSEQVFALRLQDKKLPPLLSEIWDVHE
* marks the source's active call; other numbers are inactive results. Hits are enriched below; roughly 3.4% of the tested compounds scored in any of these assays.

Screening Cc1ccnc(NC(=O)/C=C/c2cccs2)c1 returned hcDAF12 agonist 5.6*, APP 5'UTR act 191*, NF-kB neuron act 1.1, hgDAF12 agonist 16*, ssDAF12 agonist 0, hgDAF12 conf 19* and LXRb DAF12 ctr 1.
CC[C@H]1/C(=C/c2ccccc2)N2C(=O)C[C@H](c3ccccc3)N=C2N1C was read as hcDAF12 agonist 2, hgDAF12 agonist -2 and ssDAF12 agonist -2.
`Fc1cccc(F)c1Cn1ccc2ccc(-c3ccc4ccn(Cc5c(F)cccc5F)c4c3)cc21` gave hcDAF12 agonist -1, hgDAF12 agonist 1 and ssDAF12 agonist 0.
For COc1nc(-c2ccccc2)nnc1-c1ccccc1 the results were hcDAF12 agonist 15*, APP 5'UTR act 180*, NF-kB neuron act 6.2*, hgDAF12 agonist 15*, ssDAF12 agonist 1.3*, hgDAF12 conf 20* and LXRb DAF12 ctr 1.
CCOC(=O)[C@]12CCCC3=C1N(CCC3)C(=O)[C@@H](CC(=O)NCc1cccc3ccccc13)C2 was read as hcDAF12 agonist -3, hgDAF12 agonist -1 and ssDAF12 agonist -2.
For CCOC(=O)Nc1ccc2nc(-c3cscn3)[nH]c2c1 the results were hcDAF12 agonist 3, hgDAF12 agonist 16*, ssDAF12 agonist 0, hgDAF12 conf 14* and LXRb DAF12 ctr 0.
COCCCN1C(=O)[C@H](CC(=O)N2CCC(c3ccccc3)CC2)[C@]2(C(=O)OC)CCCCC=C12 was read as hcDAF12 agonist -2, hgDAF12 agonist 5 and ssDAF12 agonist 0.
`CC(C)CNC(=O)C1CSCCS(=O)(=O)N1Cc1ccccc1` (configuration not stated) gave hcDAF12 agonist 2, hgDAF12 agonist 2 and ssDAF12 agonist -1.
For O=c1c(-c2ccccc2)nc2ccccc2n1C(c1ccccc1)c1nc2ccccc2[nH]1 (configuration not stated) the results were hcDAF12 agonist -2, hgDAF12 agonist 7 and ssDAF12 agonist -1.
O=C(NC1CCCCN(Cc2cccc(Cl)c2)C1=O)c1cccc(F)c1 (configuration not stated) was read as hcDAF12 agonist -3, hgDAF12 agonist -2 and ssDAF12 agonist -2.
`COC(=O)[C@H](C(C)C)N(CCc1cn(Cc2ccc(C)cc2)nn1)S(=O)(=O)c1ccc(F)cc1Br` gave hcDAF12 agonist 4, hgDAF12 agonist 2 and ssDAF12 agonist -2.
`CCCCC(=O)Nc1ccc(C(=O)NNC(=O)c2ccc(C)c(Br)c2)cc1` gave hcDAF12 agonist -1, APP 5'UTR act -19, NF-kB neuron act 1.2, hgDAF12 agonist 0 and ssDAF12 agonist -1.
`Clc1ccc(-c2csc(Nc3cccnc3)n2)cc1` gave hcDAF12 agonist 1, hgDAF12 agonist 3 and ssDAF12 agonist -1.
Screening Cc1ccc2nc(-c3cccc(N)c3)oc2c1 returned hcDAF12 agonist 6.4*, NF-kB neuron act 3.9*, hgDAF12 agonist 15*, ssDAF12 agonist 0, hgDAF12 conf 16* and LXRb DAF12 ctr 1.
CC1CCC(NC(=O)c2cccn2C)CC1 (configuration not stated) was read as hcDAF12 agonist 4, hgDAF12 agonist 15*, ssDAF12 agonist 0, hgDAF12 conf 14* and LXRb DAF12 ctr 1.
